Conditions in all cases: 10 µM; exposure time 6 h
Experiment [1] concerns Danio rerio larvae (5 dpf). The experiment is described as follows: difference in excitability vs DMSO (percentage points); higher = more excitable than DMSO. The method in brief: (§1)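 Wild-type zebrafish larvae at 5 dpf were kept in 96-well plates and exposed for 6 h to 100 µL egg water holding library compound at a final concentration of 10 µM. From 3 h into exposure, the plates were held at 28.5 ℃ and photographed every 6 s through a 3-h programme of moving lines and 100 ms, 400Hz tones. Each behaviour was scored by Z-LaP Tracker, a DeepLabCut model, and averaged over 48 larvae per compound. Every value gives the compound mean minus the vehicle control mean, in percentage points.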

Experiment [2] relates to Danio rerio larvae (5 dpf). The experiment is described as follows: difference in startle response vs DMSO (percentage points); higher = stronger startle than DMSO. The method in brief: as §1
Experiment [3] has as its system Danio rerio larvae (5 dpf). The experiment is described as follows: difference in activity during first hour vs DMSO (percentage points); higher = more activity than DMSO. An outline of the steps: as §1
Experiment [4] has as its system Danio rerio larvae (5 dpf). The experiment is described as follows: difference in habituation to acoustic stimuli vs DMSO (percentage points); higher = more habituation than DMSO. An outline of the steps: as §1
Experiment [5] concerns Danio rerio larvae (5 dpf). Kind of experiment: difference in combined optomotor response to red, green and blue moving lines vs DMSO (percentage points); higher = stronger optomotor response than DMSO. An outline of the steps: as §1

Structures are written as SMILES. Counter-ions that a name gives are not always drawn.

Compound `COC(=O)C1=C(C)NC(C)=C(C(=O)OC)C1c1ccccc1[N+](=O)[O-]` [Nifedipine] displayed a difference in excitability in experiment [1] of 8.58. For the same compound, the “difference in startle response” value in experiment [2] is -1.47. The “difference in activity during first hour” value in experiment [3] was -4.95. The “difference in habituation to acoustic stimuli” value (from here on “difference in habituation”) in experiment [4] is 0.749. Moreover, the difference in experiment [5] amounted to 12.1.

The compound `O=C(O)COCCN1CCN(C(c2ccccc2)c2ccc(Cl)cc2)CC1` (stereo not given) [Cetirizine (hydrochloride)] had a difference in excitability in experiment [1] of -1.62. In addition, in experiment [2], the “difference in startle response” value was determined as 2.46. Moreover, the “difference in activity during first hour” value in experiment [3] worked out at 4.04. Further, in experiment [4], the “difference in habituation” value was -2.99. Further, in experiment [5], the difference was found to be 6.72.

Turning to `O=C(O)C[C@H](O)C[C@H](O)/C=C/c1c(C2CC2)nc2ccccc2c1-c1ccc(F)cc1` [Pitavastatin (calcium salt)], in experiment [1], the difference in excitability came out at 10.2. The “difference in startle response” value in experiment [2] is -3.29. Moreover, the “difference in activity during first hour” value in experiment [3] is 4.76. Also, the “difference in habituation” value in experiment [4] is -3.94. The difference in experiment [5] turned out to be 13.1.

Take `O=C1c2c(O)ccc(O)c2C(=O)c2c(NCCNCCO)ccc(NCCNCCO)c21` [Mitoxantrone (hydrochloride)]: the difference in excitability in experiment [1] stood at 8.92. In experiment [2], the “difference in startle response” value is -11.2. Further, in experiment [3], the “difference in activity during first hour” value is -16.2. In addition, the “difference in habituation” value in experiment [4] was -16. In experiment [5], the difference is -15.4.

Compound `CCN(CC)CC(=O)Nc1c(C)cccc1C` [Lidocaine] registered a difference in excitability in experiment [1] of 4.55. The “difference in startle response” value in experiment [2] was -4.05. For the same compound, the “difference in activity during first hour” value in experiment [3] was 10.3. In addition, the “difference in habituation” value in experiment [4] was -4.04. Also, the difference in experiment [5] was determined as 1.72.

In experiment [1], `Cc1onc(-c2c(Cl)cccc2Cl)c1C(=O)N[C@@H]1C(=O)N2[C@@H]1SC(C)(C)[C@@H]2C(=O)O` [Dicloxacillin (sodium salt hydrate)] registered a difference in excitability of 9.09. In experiment [2], the “difference in startle response” value is -2.02. Also, in experiment [3], the “difference in activity during first hour” value is 8.63. Further, in experiment [4], the “difference in habituation” value is -4. Moreover, in experiment [5], the difference turned out to be 0.484.

For the compound `CC(C)Cn1cnc2c(N)nc3ccccc3c21` [Imiquimod], the difference in excitability in experiment [1] was -4.08. Further, in experiment [2], the “difference in startle response” value was 8.27. Moreover, the “difference in activity during first hour” value in experiment [3] was -15. For the same compound, the “difference in habituation” value in experiment [4] is -2.3. Also, in experiment [5], the difference is -3.49.

Take `CC(C)OC(=O)CCC/C=C\C[C@@H]1[C@@H](/C=C/C(F)(F)COc2ccccc2)[C@H](O)C[C@@H]1O` [Tafluprost]: the difference in excitability in experiment [1] worked out at 10.1. The “difference in startle response” value in experiment [2] is -0.187. Further, in experiment [3], the “difference in activity during first hour” value was -16. Further, in experiment [4], the “difference in habituation” value was determined as 12.5. Moreover, the difference in experiment [5] is -4.17.

The compound `C[C@@H]1C[C@H]2[C@@H]3CCC4=CC(=O)C=C[C@]4(C)[C@@]3(F)[C@@H](O)C[C@]2(C)[C@@]1(O)C(=O)CO` [Dexamethasone] gave a difference in excitability in experiment [1] of -4.56. The “difference in startle response” value in experiment [2] is -3.99. Also, the “difference in activity during first hour” value in experiment [3] is -6.96. For the same compound, in experiment [4], the “difference in habituation” value was 0.952. The difference in experiment [5] worked out at 3.79.

For the compound `OC(CCN1CCCCC1)(c1ccccc1)C1CC2C=CC1C2` (stereo not given) [Biperiden (hydrochloride)], in experiment [1], the difference in excitability was 9.71. The “difference in startle response” value in experiment [2] was -7.39. Further, the “difference in activity during first hour” value in experiment [3] is -0.127. The “difference in habituation” value in experiment [4] is -10.7. In addition, in experiment [5], the difference is -2.85.

Regarding `C1N2CN3CN1CN(C2)C3` [Methenamine Hippurate], the difference in excitability in experiment [1] was 0.76. The “difference in startle response” value in experiment [2] came to 5.89. Besides, in experiment [3], the “difference in activity during first hour” value was -3.94. In addition, the “difference in habituation” value in experiment [4] is 9.62. The difference in experiment [5] amounted to 2.94.

In the case of `Cc1ccc(C)c(OCCCC(C)(C)C(=O)O)c1` [Gemfibrozil], in experiment [1], the difference in excitability amounted to 14.3. The “difference in startle response” value in experiment [2] was -10.7. In addition, in experiment [3], the “difference in activity during first hour” value was -1.6. For the same compound, in experiment [4], the “difference in habituation” value is -4.26. The difference in experiment [5] was determined as 4.28.

Turning to `CCCCNC(=O)NS(=O)(=O)c1ccc(C)cc1` [Tolbutamide], the difference in excitability in experiment [1] came out at 1.04. Also, the “difference in startle response” value in experiment [2] is -0.31. The “difference in activity during first hour” value in experiment [3] was 15.1. In experiment [4], the “difference in habituation” value amounted to 0.867. Also, the difference in experiment [5] came out at 0.664.

`CN(C)CCC=C1c2ccccc2COc2ccccc21` [Doxepin (hydrochloride)]: in experiment [1], the difference in excitability was 9.9. The “difference in startle response” value in experiment [2] was -1.02. In addition, the “difference in activity during first hour” value in experiment [3] came to 0.133. Besides, the “difference in habituation” value in experiment [4] stood at 2.48. The difference in experiment [5] is 4.43.

Take `CC(C)NCC(O)c1ccc(NS(C)(=O)=O)cc1` (stereo not given) [Sotalol (hydrochloride)]: the difference in excitability in experiment [1] is -4.39. Moreover, in experiment [2], the “difference in startle response” value is -2.26. For the same compound, in experiment [3], the “difference in activity during first hour” value was determined as 12. In addition, the “difference in habituation” value in experiment [4] was -2.03. For the same compound, in experiment [5], the difference is -2.43.

In the case of `COc1ccc2[nH]c([S+]([O-])Cc3ncc(C)c(OC)c3C)nc2c1` (stereo not given) [Omeprazole], in experiment [1], the difference in excitability is 14.6. The “difference in startle response” value in experiment [2] is -0.657. Besides, the “difference in activity during first hour” value in experiment [3] was -0.859. Further, the “difference in habituation” value in experiment [4] came to 0.506. Also, the difference in experiment [5] is 5.66.

In turn, `CN(C)CCOC(c1ccc(Cl)cc1)c1ccccn1` (stereo not given) [Carbinoxamine (maleate)] returned a difference in excitability in experiment [1] of 8.33. In experiment [2], the “difference in startle response” value was 3.19. The “difference in activity during first hour” value in experiment [3] was -11.6. In experiment [4], the “difference in habituation” value came to 5.36. Besides, the difference in experiment [5] is -7.17.

Consider `Oc1ccc(C2CNCCc3c2cc(O)c(O)c3Cl)cc1` (stereo not given) [Fenoldopam (mesylate)], for which, in experiment [1], the difference in excitability turned out to be 9.9. The “difference in startle response” value in experiment [2] is -2.3. Also, the “difference in activity during first hour” value in experiment [3] was 4.74. Moreover, in experiment [4], the “difference in habituation” value is -1.52. Besides, the difference in experiment [5] was -1.12.

With `Cc1ccc(S(=O)(=O)NC(=O)NN2CCCCCC2)cc1` [Tolazamide], the difference in excitability in experiment [1] is 7.01. In addition, the “difference in startle response” value in experiment [2] was found to be 21.4. For the same compound, in experiment [3], the “difference in activity during first hour” value came to 4.59. Also, in experiment [4], the “difference in habituation” value amounted to 2.23. In addition, in experiment [5], the difference was found to be 9.69.

As for `C=C(c1ccc(C(=O)O)cc1)c1cc2c(cc1C)C(C)(C)CCC2(C)C` [Bexarotene], in experiment [1], the difference in excitability was found to be 7.21. In experiment [2], the “difference in startle response” value was 1.4. Further, the “difference in activity during first hour” value in experiment [3] was -13.5. The “difference in habituation” value in experiment [4] was -4.93. Further, in experiment [5], the difference is -11.

`CC(C)NCC(O)COc1ccc(CC(N)=O)cc1` (racemic) [(±)-Atenolol]: the difference in excitability in experiment [1] was determined as 3.98. The “difference in startle response” value in experiment [2] was -0.206. The “difference in activity during first hour” value in experiment [3] was 8.47. Moreover, in experiment [4], the “difference in habituation” value was found to be 1.78. Also, the difference in experiment [5] was 1.82.

As for `Cc1ccc(-c2cc(C(F)(F)F)nn2-c2ccc(S(N)(=O)=O)cc2)cc1` [Celecoxib], the difference in excitability in experiment [1] was 6.16. Further, the “difference in startle response” value in experiment [2] is -9.06. Besides, in experiment [3], the “difference in activity during first hour” value is 2.67. The “difference in habituation” value in experiment [4] was -10.4. The difference in experiment [5] was -6.28.

`CC(=O)CCCCn1c(=O)c2c(ncn2C)n(C)c1=O` [Pentoxifylline] returned a difference in excitability in experiment [1] of 11.4. For the same compound, in experiment [2], the “difference in startle response” value is 2.26. Further, in experiment [3], the “difference in activity during first hour” value was 8.3. Also, in experiment [4], the “difference in habituation” value amounted to 4.08. The difference in experiment [5] turned out to be 6.01.

Source of the values: the supplement of paper PMC10515830.
